A short description of experiment [1]: blockers of polyQ-driven CASP3 activation – cell-based (AID 1583). The conditions noted are these: polyglutamine-induced caspase-3 activation, cell assay; stronger effect = higher value;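 tested at 10 µM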.
The nature of experiment [2]: yeast 75Q aggregation reduction – 75Q-TubU reporter (AID 1593). As to conditions: Yeast 75Q polyglutamine aggregation reporter.
The nature of experiment [3]: restoration of touch response, mutant HTT neurons – whole organism, C. elegans mechanosensory neurons, N-terminal huntingtin (AID 1599). As to conditions: C. elegans polyQ-huntingtin mechanosensory neurons, stronger effect = higher value.
A short description of experiment [4]: blockers of cytochrome c efflux from mitochondria – biochemical, purified mitochondria (AID 1603).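 Also: mouse liver mitochondria challenged with calcium chloride; signal normalized to the plate average as 100%.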 The conditions noted are these: stronger effect = lower value.
Experiment [5] is described as follows: polyglutamine aggregate formation blockers (AID 1604). The conditions noted are these: polyglutamine-induced protein aggregation inhibition assay; stronger effect = higher value; tested at 2.5 µM.
The nature of experiment [6]: glutamate transport activators, MN-1 cells, MN-1 cell line (AID 1612).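 Also: tested at 1 µM final; 0% = mean of DMSO vehicle wells on each plate; positive means more glutamate uptake than control and negative means less.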 As to conditions: MN-1 motor neuron cells, stronger effect = higher value.
Experiment [7] can be described thus: 75Q-TubH aggregate inhibition, S. cerevisiae, yeast (AID 1616). As to conditions: S. cerevisiae 75Q-TubH polyglutamine aggregation suppression; stronger effect = higher value.
The nature of experiment [8]: compounds altering viability of human ES cells (AID 493140; call rule not given here;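 also: cells exposed to compounds for four days before counting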). As to conditions: human embryonic stem cell survival screen; stronger effect = higher value.
The subject of experiment [9] is Neuropilin-2 / VEGF-C interaction (human). As to the kind of experiment: small molecules blocking Neuropilin-2/VEGF-C interaction – biochemical, microplate binding format, z-score (AID 743281; call rule not given here). As to conditions: microplate NRP2/VEGF-C binding assay; stronger effect = lower value.
A short description of experiment [10]: modulation of C. elegans fzo-1 (AID 1259413; call rule not given here;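 also: fzo-1 mutant C. elegans worms in liquid wells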). The conditions noted are these: C. elegans fzo-1 modulator screen, mean read-out; stronger effect = higher value.
In experiment [11] the test system is F380Y/beta2Delta. Put plainly: BK channel mutant inhibitors and activators – cell-based, U2OS BacMam, thallium flux, beta subunits, selectivity assay, profiling panel (AID 1259406).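 Also: initial slope of Thallos dye fluorescence rise after thallium is added; log ratio against the mean of 0.3% DMSO vehicle wells on the same plate.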 As to conditions: U2OS BacMam BK variants, at 30 µM.
The target of experiment [12] is Calcium-activated potassium channel subunit alpha-1 (Homo sapiens) + Leucine-rich repeat-containing protein 26 (Homo sapiens) (UniProt Q12791+Q2I0M4). Described as above. As to conditions: U2OS BacMam BK variants, F380Y/Slo1WT/gamma1, at 30 µM.
Sequence of Calcium-activated potassium channel subunit alpha-1 (Homo sapiens) + Leucine-rich repeat-containing protein 26 (Homo sapiens) (Q2I0M4 whole entry, looked up, one chain of several): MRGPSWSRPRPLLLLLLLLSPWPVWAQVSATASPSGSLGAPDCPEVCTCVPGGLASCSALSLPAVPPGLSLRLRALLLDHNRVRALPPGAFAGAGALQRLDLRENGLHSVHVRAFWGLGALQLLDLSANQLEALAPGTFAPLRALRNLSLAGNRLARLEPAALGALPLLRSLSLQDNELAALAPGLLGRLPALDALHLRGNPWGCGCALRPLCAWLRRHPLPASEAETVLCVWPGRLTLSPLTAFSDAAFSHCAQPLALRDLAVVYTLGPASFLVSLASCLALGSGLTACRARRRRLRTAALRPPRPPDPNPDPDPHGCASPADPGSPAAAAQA
Experiment [13] relates to R275C. The experiment is described as above. The conditions noted are these: U2OS BacMam BK variants, at 30 µM.
The test system of experiment [14] is R275C/beta1. The description is as above. The conditions noted are these: U2OS BacMam BK variants, at 30 µM.
Experiment [15] concerns R275C/beta2Delta. The experiment is described as above. The conditions noted are these: U2OS BacMam BK variants, at 30 µM.
Experiment [16] is described as follows: galactose survival enhancers in mitochondrial complex I cybrids – cell-based, galactose medium, ATP luminescence, primary screen (AID 1645843;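 active = z-score of at least 1.8 in each of two replicates, scored against plate mean and spread of sample wells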;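 also: positive z means more ATP and so rescue of galactose-driven cybrid death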). The conditions noted are these: complex I mutant cybrid cells, 72 h, stronger effect = higher value.
Experiment [17] has as its system F380Y/beta1. As to the kind of experiment: BK channel mutant inhibitors and activators – cell-based, U2OS BacMam, thallium flux, beta subunits, selectivity assay, profiling panel (AID 1259406).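 Also: initial slope of Thallos dye fluorescence rise after thallium is added; log ratio against the mean of 0.3% DMSO vehicle wells on the same plate.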 As to conditions: U2OS BacMam BK variants, at 30 µM.
The test system of experiment [18] is F380Y/beta4. Described as above. As to conditions: U2OS BacMam BK variants, at 30 µM.
Experiment [19] concerns R275C/beta4. The experiment is described as above. As to conditions: U2OS BacMam BK variants, at 30 µM.
The subject of experiment [20] is R275C/Slo1WT/beta2. The description is as above. The conditions noted are these: U2OS BacMam BK variants, at 30 µM.

Here are results for 12 compounds from PubChem BioAssay.

“And” between values parts separate entries of the source, which are not always exact repeats. Equal values may be shown once. For part of these data: Potency and affinity values are given separately. The source made the active and inactive calls.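 The calls were made as follows, unless noted: active = thallium flux through the channel raised or lowered by more than 3 SD from vehicle-only wells, actives on both sides; inactive = the rest.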

For orientation: inhibition means the drop in the measured response relative to a control, in per cent.

For the compound `CNCCCC12CCC(c3ccccc31)c1ccccc12`, in experiment [1], the inhibition is -14.8%. Further, in experiment [2], the score was found to be 1.5. The compound further returned a rescue above control in experiment [3] of 28.8. In addition, the cytochrome c release ratio in experiment [4] came to 1.86. Besides, the inhibition of aggregation in experiment [5] was 26.4%. For the same compound, in experiment [6], the glutamate uptake change came out at 22.4%. Further, the aggregation suppression score in experiment [7] turned out to be 1.14. Also, the survival in experiment [8] was 0.833 (inactive). In addition, in experiment [9], the z-score is -0.344 (inactive). For the same compound, the mean signal in experiment [10] is 255 (inactive). The log fold change Tl+ flux in [11] is 0.203 (active); in [12], 0.0351 (inactive); in experiment [13], 0.0254 (inactive); in experiment [14] it was 0.285 (active); in experiment [15], 0.217 (active).
`CN(C)CCOC(c1ccccc1)c1ccccc1`: the inhibition in experiment [1] is 15.6%. The compound also came in with a score in experiment [2] of 1.18. The same compound returned a rescue above control in experiment [3] of -3.14. In addition, in experiment [4], the cytochrome c release ratio amounted to 1.11. Moreover, in experiment [5], the inhibition of aggregation is 85.2%. Further, the glutamate uptake change in experiment [6] stood at 8.03%. Moreover, the aggregation suppression score in [7] stood at 1.07. Further, the survival in [8] is 14 (inactive). Besides, the z-score in experiment [9] was -0.533 (inactive); in experiment [16] it was -0.255 (inactive) and 0.81 (inactive) and 0.09 (inactive). Besides, in experiment [10], the mean signal is 216 (inactive). In addition, the log fold change Tl+ flux in experiment [11] was 0.0216 (inactive); in [12] it was -0.0145 (inactive); in [13], 0.00435 (inactive); in experiment [14], 0.00179 (inactive); in experiment [15] it was 0.0139 (inactive).
For `COc1ccc2c(c1)c(CC(=O)O)c(C)n2C(=O)c1ccc(Cl)cc1`, the inhibition in experiment [1] worked out at 24.4%. The compound also gave a score in [2] of -1.46. For the same compound, the rescue above control in experiment [3] was -5.76. Further, the cytochrome c release ratio in experiment [4] amounted to 0.82. Moreover, the inhibition of aggregation in [5] was -6.06%. The glutamate uptake change in [6] stood at 7.33%. For the same compound, the aggregation suppression score in [7] is 0.0101. The survival in experiment [8] was 13.2 (inactive). The z-score in experiment [9] was 0.68 (inactive). Also, the mean signal in experiment [10] is 244 (inactive). In addition, the log fold change Tl+ flux in [11] was 0.11 (active); in [12] it was 0.0683 (inactive); in experiment [13], 0.074 (inactive); in experiment [14] it was 0.196 (active); in experiment [15], 0.128 (active).
As for `CCCCc1oc2ccccc2c1C(=O)c1cc(I)c(OCCN(CC)CC)c(I)c1`, the inhibition in experiment [1] came out at 18.6%. The same compound came in with a score in [2] of -1.49. For the same compound, the rescue above control in [3] was found to be 0.17. In addition, the cytochrome c release ratio in experiment [4] was 0.79. The inhibition of aggregation in [5] came to 28.8%. Moreover, in [6], the glutamate uptake change amounted to 11.2%. The compound also registered an aggregation suppression score in experiment [7] of -0.303. For the same compound, the survival in [8] is 3.5 (inactive). Further, the z-score is -0.442 (inactive) in experiment [9]; -1.52 (inactive) and -1.44 (inactive) and -1.87 (inactive) in [16]. In addition, the mean signal in [10] is 244 (inactive).
Turning to `COc1ccccc1N1CCN(CCCNc2cc(=O)n(C)c(=O)n2C)CC1`, in experiment [8], the survival was 5.83 (inactive). In addition, the z-score in experiment [9] is -0.551 (inactive); in [16] it was 0.56 (inactive) and 1 (inactive) and -0.025 (inactive). For the same compound, the mean signal in experiment [10] was 262 (inactive). In addition, the log fold change Tl+ flux in experiment [11] was -0.00368 (inactive); in experiment [12] it was -0.00786 (inactive); in experiment [13], -0.0421 (inactive); in experiment [14], 0.0413 (inactive); in [15] it was 0.0288 (inactive).
Regarding `CCn1cc(C(=O)O)c(=O)c2cc(F)c(N3CCNCC3)cc21`, in experiment [1], the inhibition was -2.25%. Further, the score in experiment [2] worked out at 0.92. The rescue above control in [3] is 3.5. For the same compound, the cytochrome c release ratio in experiment [4] worked out at 0.95. In addition, in [5], the inhibition of aggregation came to 52.4%. The glutamate uptake change in experiment [6] was -6.97%. This compound also had an aggregation suppression score in experiment [7] of 1.19. Moreover, in experiment [8], the survival was 20.2 (inactive). Moreover, the mean signal in experiment [10] is 207 (inactive). For the same compound, the z-score in [16] was 0.67 (inactive).
Take `Fc1ccc([C@@H]2CCNC[C@H]2COc2ccc3c(c2)OCO3)cc1`: the z-score in experiment [9] was 0.222 (inactive); in experiment [16], -1.38 (inactive) and -0.63 (inactive) and -1.71 (inactive). In experiment [10], the mean signal is 159 (inactive).
Consider `CCN(CC)CC(=O)Nc1c(C)cccc1C`, for which, in experiment [1], the inhibition was -3.43%. This compound gave a score in experiment [2] of 1.56. In addition, the rescue above control in [3] is -0.5. Besides, the cytochrome c release ratio in [4] stood at 1.13. Moreover, the inhibition of aggregation in [5] amounted to 87%. The glutamate uptake change in experiment [6] worked out at 0.81%. Also, the aggregation suppression score in [7] stood at 1.18. For the same compound, the survival in experiment [8] is 23.2 (inactive). The z-score was 1.47 (inactive) in [9]; 0.01 (inactive) and 0.715 (inactive) and 0.48 (inactive) in [16]. Also, the mean signal in experiment [10] is 257 (inactive). Moreover, the log fold change Tl+ flux in experiment [11] was -0.0588 (inactive); in experiment [12], 0.0193 (inactive); in experiment [13] it was -0.00245 (inactive); in experiment [14] it was -0.022 (inactive); in [15], 0.00392 (inactive).
`Nc1c2c(nc3ccccc13)CCCC2`: in experiment [1], the inhibition is -14.1%. For the same compound, the score in [2] turned out to be 1.21. The compound also registered a rescue above control in experiment [3] of -13.1. Further, in experiment [4], the cytochrome c release ratio came to 0.63. Also, the inhibition of aggregation in experiment [5] was determined as 38.8%. For the same compound, the glutamate uptake change in experiment [6] worked out at 4.59%. In addition, the aggregation suppression score in experiment [7] is 1.23. Moreover, the survival in experiment [8] is 6.42 (inactive). For the same compound, the z-score in [9] is -0.542 (inactive). Besides, the mean signal in experiment [10] is 215 (inactive). Further, the log fold change Tl+ flux in [11] was -0.00945 (inactive); in experiment [12], 0.00974 (inactive); in experiment [13], 0.0238 (inactive); in [14], -0.0128 (inactive); in [15], -0.0194 (inactive).
Turning to `O=C1N=C(O)CN1/N=C/c1ccc(-c2ccc([N+](=O)[O-])cc2)o1`, the inhibition in experiment [1] was 24%. For the same compound, the score in experiment [2] was 1.7. In addition, the rescue above control in experiment [3] is -1.39. In addition, the cytochrome c release ratio in experiment [4] is 0.66. Further, in [5], the inhibition of aggregation amounted to 71.6%. Moreover, the glutamate uptake change in experiment [6] is -2.24%. Besides, the aggregation suppression score in experiment [7] was 1.1. The survival in experiment [8] is 28.9 (inactive). Further, in experiment [10], the mean signal is 232 (inactive). Further, the z-score in [16] is -0.315 (inactive) and -0.365 (inactive).
As to `O=c1n(CCCN2CCN(c3cccc(Cl)c3)CC2)nc2ccccn12`, the inhibition in [1] amounted to 17.6%. Moreover, in [2], the score turned out to be 1.36. The compound also gave a rescue above control in experiment [3] of 8.41. Further, in experiment [4], the cytochrome c release ratio is 1.04. The inhibition of aggregation in [5] was -2.89%. Besides, the glutamate uptake change in experiment [6] turned out to be 4.27%. The aggregation suppression score in experiment [7] was 1.27. In experiment [8], the survival is 27.2 (inactive). The z-score was 0.0689 (inactive) in experiment [9]; -0.33 (inactive) and 0.63 (inactive) in experiment [16]. For the same compound, the mean signal in experiment [10] was 242 (inactive). Also, the log fold change Tl+ flux in experiment [11] is 0.035 (inactive); in experiment [12], 0.0319 (inactive); in experiment [13], 0.0186 (inactive); in [14], 0.025 (inactive); in experiment [15], 0.0634 (inactive).
On to `CC(=O)O[C@]1(C(C)=O)CC[C@H]2[C@@H]3C=C(C)C4=CC(=O)CC[C@]4(C)[C@H]3CC[C@@]21C`, for which, in experiment [8], the survival was 3.08 (inactive). In [16], the z-score is 0.025 (inactive). The log fold change Tl+ flux in [17] is 0.018 (inactive); in experiment [11] it was 0.0101 (inactive); in experiment [18] it was -0.0433 (inactive); in experiment [12], -0.00133 (inactive); in experiment [13], -0.0376 (inactive); in [14], 0.00523 (inactive). Also, the log fold change Tl+ flux was -0.00852 (inactive) in experiment [15], -0.0116 (inactive) in experiment [19] and 0.0254 (inactive) in experiment [20].
